A short description of assay [1]: antimalarial activity against Dd2 strain (AID 2302;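 active means growth inhibition above 50% at the single 2 µM test dose, taken to imply half-maximal potency below 2 µM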;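 further: 0% = DMSO untreated growth and 100% = chloroquine plus artemisinin killed control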). The settings on record: P. falciparum Dd2 in RBCs, LDH growth readout, 72 h; at 2 µM; stronger effect = higher value.
Assay [2] can be described thus: HepG2 cytotoxicity, primary screen, cytotoxicity control for P. falciparum antimalarial project, cell-based, ATP luminescence (AID 2303;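 active means inhibition above 50%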;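 further: 0% = DMSO wells and 100% = digitonin-killed cells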). The settings on record: HepG2 viability, 24-48 h, at 10 µM, stronger effect = higher value.
The target of assay [3] is L-lactate dehydrogenase (Plasmodium falciparum (isolate CDC / Honduras)) (UniProt Q27743). As to the kind of experiment: PfLDH activity inhibition – cell lysate, 3D7 strain, counter-screen for P. falciparum growth inhibition project (AID 2304).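 Further: 0% = vehicle and 100% = reference inhibitor.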 The note with it: P. falciparum 3D7 crude extract, LDH APAD/NBT absorbance; at 2 µM; stronger effect = higher value. For orientation: A counterscreen serves to expose hits that act by an unwanted route or on another target.

Assay [4] can be described thus: inhibition of 3D7 malaria parasite growth – strain 3D7 (AID 2306).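 Further: 0% = DMSO wells and 100% = chloroquine plus artemisinin control wells.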 The settings on record: P. falciparum 3D7 erythrocytic growth, LDH absorbance, 72 h; at 2 µM; stronger effect = higher value.
For assay [5], the target named is Calcium-dependent protein kinase 1 (Plasmodium falciparum (isolate 3D7)) (UniProt P62344). As to the kind of experiment: PfCDPK1 kinase inhibitors, biochemical, TCAMS library (AID 1159585; cut-off not given, nearly all actives have IC50 up to about 0.98 µM;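 further: inhibitors leave more ATP so luminescence rises with inhibition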). The note with it: recombinant PfCDPK1, Kinase-Glo ATP depletion luminescence.
The target of assay [6] is Plasmodium falciparum protein kinase 6 (PK6, PF3D7_1337100) (UniProt Q8IDW1). The assay can be described thus: PfPK6 kinase inhibitors, biochemical, TCAMS library (AID 1159586). The settings on record: recombinant PfPK6, Kinase-Glo ATP depletion luminescence. Background: In Kinase-Glo more light means more ATP remaining.
Assay [7] concerns the target Protein kinase 7 (PK7), Plasmodium falciparum 3D7 (PF3D7_0213400) (UniProt Q7YTF7). The assay can be described thus: inhibition of Plasmodium PK7 catalytic activity – biochemical, TCAMS antimalarial set, Kinase-Glo luminescence (AID 1159587). The settings on record: recombinant PfPK7, Kinase-Glo ATP depletion luminescence.
Assay [8] deals with Calcium-dependent protein kinase 4 (Plasmodium falciparum (isolate 3D7)) (UniProt Q8IBS5). As to the kind of experiment: PfCDPK4 kinase inhibitors, biochemical, TCAMS library (AID 1159588; cut-off not given, nearly all actives have IC50 up to about 0.91 µM). The settings on record: recombinant PfCDPK4, Kinase-Glo ATP depletion luminescence.

Values without a mark were called inactive. For some assays here: Results with a measured potency or affinity are listed apart. Activity calls are given as the source filed them. Unless noted, how the calls were made is not given here.

Sequence of Plasmodium falciparum protein kinase 6 (PK6, PF3D7_1337100) (Q8IDW1 1-305): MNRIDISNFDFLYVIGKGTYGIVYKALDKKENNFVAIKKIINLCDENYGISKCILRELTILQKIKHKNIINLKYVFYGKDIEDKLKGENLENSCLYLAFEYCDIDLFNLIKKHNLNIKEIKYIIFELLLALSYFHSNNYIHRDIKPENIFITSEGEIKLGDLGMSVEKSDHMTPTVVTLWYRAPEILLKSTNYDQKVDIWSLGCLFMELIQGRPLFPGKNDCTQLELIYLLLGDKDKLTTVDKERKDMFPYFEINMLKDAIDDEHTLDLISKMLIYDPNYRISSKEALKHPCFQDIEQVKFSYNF
Sequence of Protein kinase 7 (PK7), Plasmodium falciparum 3D7 (PF3D7_0213400) (Q7YTF7 1-343): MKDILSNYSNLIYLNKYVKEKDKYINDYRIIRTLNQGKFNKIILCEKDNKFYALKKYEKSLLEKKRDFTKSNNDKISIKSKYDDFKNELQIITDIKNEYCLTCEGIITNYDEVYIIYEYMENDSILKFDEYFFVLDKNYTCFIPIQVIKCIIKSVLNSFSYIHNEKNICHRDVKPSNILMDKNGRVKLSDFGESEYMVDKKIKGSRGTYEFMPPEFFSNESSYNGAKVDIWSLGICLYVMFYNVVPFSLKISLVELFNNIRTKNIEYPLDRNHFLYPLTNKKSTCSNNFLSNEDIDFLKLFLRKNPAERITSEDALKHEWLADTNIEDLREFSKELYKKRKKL
Sequence of L-lactate dehydrogenase (Plasmodium falciparum (isolate CDC / Honduras)) (Q27743 whole entry, looked up): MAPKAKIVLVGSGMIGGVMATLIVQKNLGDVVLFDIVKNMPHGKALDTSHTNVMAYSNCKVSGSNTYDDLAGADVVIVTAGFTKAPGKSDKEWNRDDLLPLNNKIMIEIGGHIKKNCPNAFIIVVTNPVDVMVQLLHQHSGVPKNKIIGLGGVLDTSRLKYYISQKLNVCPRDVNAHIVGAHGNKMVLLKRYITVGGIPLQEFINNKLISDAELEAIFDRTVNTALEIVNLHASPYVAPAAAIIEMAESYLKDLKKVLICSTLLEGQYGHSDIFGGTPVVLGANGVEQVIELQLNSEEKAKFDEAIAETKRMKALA
Sequence of Calcium-dependent protein kinase 4 (Plasmodium falciparum (isolate 3D7)) (Q8IBS5 whole entry, looked up): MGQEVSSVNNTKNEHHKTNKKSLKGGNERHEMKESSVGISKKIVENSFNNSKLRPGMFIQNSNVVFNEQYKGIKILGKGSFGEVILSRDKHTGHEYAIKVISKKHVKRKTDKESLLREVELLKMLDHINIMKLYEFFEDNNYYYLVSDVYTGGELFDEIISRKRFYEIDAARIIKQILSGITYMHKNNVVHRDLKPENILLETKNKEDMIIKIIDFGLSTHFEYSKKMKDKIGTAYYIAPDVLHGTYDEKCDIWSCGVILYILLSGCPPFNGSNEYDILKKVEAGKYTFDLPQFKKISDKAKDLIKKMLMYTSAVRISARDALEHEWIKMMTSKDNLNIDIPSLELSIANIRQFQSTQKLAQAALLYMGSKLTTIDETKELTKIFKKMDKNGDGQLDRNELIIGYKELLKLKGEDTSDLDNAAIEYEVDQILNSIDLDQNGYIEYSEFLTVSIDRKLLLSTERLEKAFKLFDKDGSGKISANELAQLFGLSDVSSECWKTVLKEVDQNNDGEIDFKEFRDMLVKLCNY
Sequence of Calcium-dependent protein kinase 1 (Plasmodium falciparum (isolate 3D7)) (P62344 whole entry, looked up): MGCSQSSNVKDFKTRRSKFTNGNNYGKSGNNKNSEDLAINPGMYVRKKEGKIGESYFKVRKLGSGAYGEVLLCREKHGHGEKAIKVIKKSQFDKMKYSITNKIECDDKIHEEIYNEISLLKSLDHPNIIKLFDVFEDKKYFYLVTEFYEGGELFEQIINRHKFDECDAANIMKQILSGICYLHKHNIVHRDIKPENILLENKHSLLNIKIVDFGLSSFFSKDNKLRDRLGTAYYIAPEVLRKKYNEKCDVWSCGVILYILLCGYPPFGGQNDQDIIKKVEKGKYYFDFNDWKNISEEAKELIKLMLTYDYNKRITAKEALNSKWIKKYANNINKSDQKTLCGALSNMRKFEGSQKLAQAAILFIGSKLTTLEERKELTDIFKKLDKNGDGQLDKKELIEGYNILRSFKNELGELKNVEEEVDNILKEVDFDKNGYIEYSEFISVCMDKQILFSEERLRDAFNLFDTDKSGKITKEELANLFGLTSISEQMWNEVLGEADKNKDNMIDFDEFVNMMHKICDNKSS

As a reminder, the inhibition is the drop in the measured response relative to a control, in per cent. With `COc1ccc(C)c(Nc2ccnc(Nc3ccc(-c4cnc[nH]4)cc3)n2)c1`, the growth inhibition is 6% in assay [1] and 97% (active) in assay [4]. For the same molecule, the inhibition in assay [2] is 40%; in assay [3] it was -1%. In addition, the outcome in assay [5], in assay [6], in assay [7] and in assay [8] was inactive.

In the case of `Cc1ccc2nc3sc(C(=O)NCCCN4CCC(N5CCCCC5)CC4)cc3cc2c1`, the growth inhibition in assay [1] was 71% (active); in assay [4], 103% (active). For the same molecule, the inhibition in assay [2] was 11%; in assay [3], -5%. For the same molecule, the result in assay [5], in assay [6], in assay [7] and in assay [8] was inactive.

As for `CC(C)C[C@H](NC(=O)c1cc2ccccc2s1)C(=O)N[C@H]1CCN(Cc2ccc(OCCCN(C)C)c(Cl)c2)C1`, the growth inhibition was 89% (active) in assay [1] and 100% (active) in assay [4]. Further, the inhibition is 83% (active) in assay [2] and 1% in assay [3]. Besides, the result in assay [5], in assay [6], in assay [7] and in assay [8] was inactive.

For the molecule `CCC1N=C(N)N=C(N)N1OCc1cccc2ccccc12` (configuration not stated), the growth inhibition in assay [1] is 1%; in assay [4] it was 93% (active). Moreover, the figures for the inhibition in assay [2] and in assay [3] were 66% (active) and -4%, respectively. Moreover, the outcome in assay [5], in assay [6], in assay [7] and in assay [8] was inactive.

On to `COc1cc2nc(N3CCN(c4cc(C)ccc4C)CC3)nc(N)c2cc1OC`, for which the growth inhibition in assay [1] is 12%; in assay [4] it was 98% (active). Also, the inhibition in assay [2] was 66% (active); in assay [3], 5%. The result in assay [5], in assay [6], in assay [7] and in assay [8] was inactive.

As for `O=C(C=Cc1ccc(Cl)c(Cl)c1)NCCCCCN1CCC(CCNC(=O)c2cccc3ccccc23)CC1`, the results for the growth inhibition in assay [1] and in assay [4] were -1% and 85% (active), respectively. Besides, the inhibition in assay [2] is 17%; in assay [3], 4%. The outcome in assay [5], in assay [6], in assay [7] and in assay [8] was inactive.

On to `O=S(=O)(c1ccccc1)n1ccc2cc(Nc3ncnc4cc(C#C[C@H]5CCCN5)sc34)ccc21`, for which the values for the growth inhibition in assay [1] and in assay [4] were 56% (active) and 85% (active), respectively. Further, the values for the inhibition in assay [2] and in assay [3] were 50% (active) and -3%, respectively. The result in assay [5], in assay [6], in assay [7] and in assay [8] was inactive.

Take `c1cc(CNCCN2CCNCC2)cc(-c2cccc(-c3nc4ccccc4[nH]3)c2)c1`: the growth inhibition was 1% in assay [1] and 89% (active) in assay [4]. Moreover, the figures for the inhibition in assay [2] and in assay [3] were 11% and -3%, respectively. The result in assay [5], in assay [6], in assay [7] and in assay [8] was inactive.

In the case of `CO/C(=C\C=C\c1cc2cc(Cl)c(Cl)cc2[nH]1)C(=O)NCCCN(C)CCN(C)c1ccccc1`, the values for the growth inhibition in assay [1] and in assay [4] were 59% (active) and 96% (active), respectively. In addition, the inhibition in assay [2] was 38%; in assay [3], 0%. In addition, the outcome in assay [5], in assay [6], in assay [7] and in assay [8] was inactive.

Regarding `CCC(CC)(CCC#N)CN(C[C@@H](O)[C@H](Cc1ccccc1)NC(=O)OC(C)(C)C)S(=O)(=O)c1ccc(OC)cc1`, the growth inhibition in assay [1] was 66% (active); in assay [4], 82% (active). Further, the figures for the inhibition in assay [2] and in assay [3] were -12% and 0%, respectively. Besides, the result in assay [5], in assay [6], in assay [7] and in assay [8] was inactive.

With `COc1cc2ccccc2c(CNCCCCCCNCc2c(OC)c(OC)cc3ccccc23)c1OC`, the results for the growth inhibition in assay [1] and in assay [4] were 89% (active) and 95% (active), respectively. Moreover, the inhibition is 100% (active) in assay [2] and -4% in assay [3]. Further, the result in assay [5], in assay [6], in assay [7] and in assay [8] was inactive.

For the molecule `O=C(Nc1cccc(-c2cccc(CN3CCCC3)c2)c1)c1cccc(Cl)c1`, the growth inhibition in assay [1] is 30%; in assay [4] it was 89% (active). Moreover, the inhibition is 44% in assay [2] and -2% in assay [3]. In addition, the outcome in assay [5], in assay [6], in assay [7] and in assay [8] was inactive.

As for `CCC(CC)(Cc1ccccc1)NC(=O)[C@H](CC1CCCCC1)Nc1ccc(C#N)c2ccccc12`, the growth inhibition in assay [1] was 76% (active); in assay [4], 95% (active). In addition, the results for the inhibition in assay [2] and in assay [3] were 4% and -5%, respectively. Moreover, the result in assay [5], in assay [6], in assay [7] and in assay [8] was inactive.

For `Cn1nccc1C(=O)NCCNCc1cccc(-c2ccc(-c3nc4ccccc4[nH]3)cc2)c1`, the growth inhibition in assay [1] was 98% (active); in assay [4] it was 100% (active). Besides, the inhibition in assay [2] was 19%; in assay [3], 4%. Besides, the outcome in assay [5], in assay [6], in assay [7] and in assay [8] was inactive.

In the case of `CN1CCC(NCCS(=O)(=O)c2cccc(Nc3ccc(-c4cccc(F)c4)cn3)c2)CC1`, the growth inhibition in assay [1] is -3%; in assay [4], 99% (active). The inhibition was 27% in assay [2] and 5% in assay [3]. The result in assay [5], in assay [6], in assay [7] and in assay [8] was inactive.

In the case of `OC(CNc1ccnc(Nc2cccc(Cl)c2)n1)c1cccc(F)c1` (configuration not stated), the growth inhibition is 29% in assay [1] and 90% (active) in assay [4]. Further, the inhibition in assay [2] is 16%; in assay [3], 3%. Moreover, the outcome in assay [5], in assay [6], in assay [7] and in assay [8] was inactive.

As to `CN1CCCC(CN2CCN(Cc3cccc(-c4ccc(-c5nc6ccccc6[nH]5)s4)c3)CC2)C1` (configuration not stated), the growth inhibition in assay [1] and in assay [4] was 99% (active) each time. Also, the inhibition in assay [2] is 52% (active); in assay [3], -6%. Further, the outcome in assay [5], in assay [6], in assay [7] and in assay [8] was inactive.

On to `FC(F)(F)c1ccc2nc(-c3ccc(-c4cccc(CNCc5cnn(-c6ccccc6)n5)c4)s3)[nH]c2c1`, for which the growth inhibition in assay [1] is 91% (active); in assay [4] it was 101% (active). Further, the inhibition was 38% in assay [2] and -2% in assay [3]. Also, the outcome in assay [5], in assay [6], in assay [7] and in assay [8] was inactive.

With `Cc1cccc2[nH]c(-c3cccc(-c4ccc(NC(=O)C(C)CN5CCN(C)CC5)cc4)c3)nc12` (configuration not stated), the growth inhibition is 100% (active) in assay [1] and 99% (active) in assay [4]. Besides, the inhibition in assay [2] was 7%; in assay [3], -6%. Also, the outcome in assay [5], in assay [6], in assay [7] and in assay [8] was inactive.

The values above are taken from PubChem BioAssay.
